{"source": "PubChem BioAssay (NCI)", "note": "About 83,000 compounds went through this panel and 20% of them were active in at least one assay; those are over-represented in the sample as a whole.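 Assay: single dose, 48 h. Readout: percent growth (0 = no net growth; negative = cell death). Active: <10.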 Unmarked numbers belong to inactive results. Calls of active or inactive are those of the source."}
{"test_system": "SK-MEL-28 melanoma", "experiment": "NCI-60 one-dose screen, 48 h (100 = growth as untreated, 0 = no growth, -100 = all killed)", "conditions": "10 µM unless noted", "description": "Growth inhibition of the SK-MEL-28 human tumor cell line is measured as a screen for anti-cancer activity. Cells are grown in 96 well plates and exposed to the test compound for 48 hours. Compounds are tested at a single concentration, which is 10^-5 M for most compounds. The reported endpoint is percent growth (GI% or GIPRCNT), where numbers from 0 - 100% represent growth inhibition, and numbers from -100% - 0 represent cell death. For example, a value of 40 represents 60% growth inhibition. A value of 0 means no net growth occurred over the course of the experiment. A value of -40 indicates 40% of cells at the beginning of the experiment died by the end of the experiment. A value of -100 means all cells are dead at the end of the experiment.\nNCI-60 Human Tumor Cell Lines Screen was performed using the standard one-dose NCI protocol, which is described in more detail at https://dtp.cancer.gov/discovery_development/nci-60/default.htm.\nCompounds with GIPRCNT values below 10 were considered active. Activity score was based on GIPRCNT using the following formula: […]\nScore is 0 for GIPRCNT values of 100 or above, 50 for GIPRCNT values of 0, and 100 for GIPRCNT values of -100."}
{"smiles": "O=C(CCCCCCCn1cc(-c2cccnc2)nn1)Nc1ccccc1-c1ccccc1", "growth": "71%"}
{"smiles": "CCCCN1CCN(c2ccc3nc(-c4ccc5nc(-c6ccc(OCC)c(OCC)c6)[nH]c5c4)[nH]c3c2)CC1", "growth": "45.8%"}
{"smiles": "CC1(C)CC(=O)c2c(ccc(C(=O)C[C@H](N)CO)c2N)O1", "growth": "38%"}
{"smiles": "CS(=O)(=O)c1ccc(-c2[nH]c3ccc(F)cc3c2/C=N/O)cc1", "growth": "108%"}
{"smiles": "O=C(Nc1ccccc1Cl)OCCN1CCOCC1", "growth": "110%"}
{"smiles": "Nc1nc(N)c(-c2ccc(Cl)cc2)c(/C=C/c2ccc([N+](=O)[O-])cc2)n1", "growth": "95.7%"}
{"smiles": "CN(C)CCn1cc(-c2ccc3c(Nc4ccc(CC(=O)Nc5cccc(F)c5)cc4)ncnc3c2)cn1", "growth": "-89.6% [30 µM] (active)"}
{"smiles": "COc1cc(/C=C/C(=O)c2ccc(Nc3nc(Nc4ccccc4)nc(Nc4ccc(Cl)cc4)n3)cc2)cc(OC)c1OC", "growth": "39.9%"}
{"smiles": "Cc1cc2c(F)c(Oc3ncnc(Nc4ccc(N5C[C@@H](C)N[C@@H](C)C5)cc4)c3C#N)cc(F)c2[nH]1", "growth": "-63.6% (active)"}
{"smiles": "CCCCNC(=O)NS(=O)(=O)c1ccc(N2N=C(c3ccc(C)cc3C)CC2c2ccc(N(C)C)cc2)cc1", "note": "(stereo not given)", "growth": "45.5%"}
{"smiles": "C/C(=N\\NC(=O)Cn1c(-c2ccc(S(C)(=O)=O)cc2)nc2cc(Cl)ccc21)c1ccc(Cl)cc1", "growth": "90%"}
{"smiles": "N#Cc1cccc(-c2nc3ccccn3c2NCCN2CCOCC2)c1", "growth": "107%"}
{"smiles": "CN(C)c1cnccn1", "growth": "103%"}
{"smiles": "COc1ccc(-c2nnc(SCC(=O)NC3=NN=C(c4ccccc4)CS3)o2)cc1", "growth": "109%"}
{"smiles": "C/C(Cc1ccc(Cl)cc1)=C(/c1ccc(Cl)cc1)c1ccc(OCCN(C)C)cc1", "growth": "84.4%"}
{"smiles": "COc1ccc(-c2c(N)n[nH]c2-c2ccccc2O)cc1OC", "growth": "103%"}
{"smiles": "O=C(/C=C/C12c3ccccc3C(c3ccccc31)C1C(=O)N(c3ccccc3)C(=O)C12)c1ccccc1", "note": "(stereo not given)", "growth": "2.04% (active)"}
{"smiles": "Cc1nc2ccccc2c(/C=C/c2ccc(Cl)cc2)c1C(=O)/C=C/c1ccc(Cl)cc1", "growth": "-66.6% (active)"}
{"smiles": "CCCCCCCC/C=C\\CCCCCCCC(=O)Oc1cccc2cccnc12", "growth": "176%"}
{"smiles": "NC(=Nc1ccc(N)cc1)C(N)=Nc1ccc(N)cc1", "growth": "117%"}
{"smiles": "CCOC(=O)c1c(C)nc2c(c1N)/C(=C/c1ccc(OC)cc1)C(=O)N2Cc1ccc(F)cc1", "growth": "-39.9% (active)"}
{"smiles": "N[C@@H]1CCC[C@H]1NCCCCN1C(=O)c2cccc3cccc(c23)C1=O", "growth": "89.5%"}
{"smiles": "CCN(CC)CC(O)CNc1c2ccc(Cl)cc2nc2ccc(OC)cc12", "note": "(stereo not given)", "growth": "-96.6% (active)"}
{"smiles": "Cc1cc(Cc2cc(C)cc(C(C)(C)C)c2O)c(O)c(C(C)(C)C)c1", "growth": "80.3%"}
{"smiles": "COc1ccc(O)c(-c2cc(-c3ccccc3)c(C#N)c(=O)[nH]2)c1", "growth": "113%"}
{"smiles": "Cc1cc(-c2ccccc2)cc(SC#N)[n+]1[O-]", "growth": "45.1%"}
{"smiles": "Cc1c2c(cn1Cc1ccccc1)CCc1cn(C)nc1-2", "growth": "104%"}
{"smiles": "N[C@H]1CCC[C@@H]1NCCCCN1C(=O)c2cccc3cccc(c23)C1=O", "growth": "90.3%"}
{"smiles": "CCCCCCCSc1ccc(C(=O)O)cc1", "growth": "105%"}
{"smiles": "CNC(=O)c1cc(Oc2ccc3nc(NC(=O)Nc4cc(C(F)(F)F)cc(C(F)(F)F)c4)sc3c2)ccn1", "growth": "-71% (active)"}
{"smiles": "CC(C)OCCCNCC(=O)Nc1ccc(S(=O)(=O)c2ccc(NC(=O)CNCCCOC(C)C)cc2)cc1", "growth": "99.9%"}
{"smiles": "OCCCCc1nccc2c1[nH]c1ccccc12", "growth": "111%"}
{"smiles": "CN(C)c1ccc2cc(-c3ccc(Cl)c(Cl)c3)c(N)nc2c1", "growth": "47.4%"}
{"smiles": "Clc1ccc2[nH]c3c(NCCCN4CCOCC4)ncnc3c2c1", "growth": "91.2%"}
{"smiles": "O=C1/C(=C/c2ccc([N+](=O)[O-])cc2)COc2ccc(O)c(O)c21", "growth": "54.6%"}
{"smiles": "CCn1nc(C#Cc2c(C)ccc3c(Nc4ccc(Cl)cc4)nccc23)c2c(N)ncnc21", "growth": "0.371% (active)"}
{"smiles": "CN1CCN(c2ccc3nc(/N=C/c4ccc5sc(-c6ccc([N+](=O)[O-])cc6)nc5c4)sc3c2)CC1", "growth": "107%"}
{"smiles": "CNC(=O)NCC1OC(n2cnc3c(NC(=O)Nc4ccccc4)ncnc32)C2OC(C)(C)OC12", "note": "(stereo not given)", "growth": "91.7%"}
{"smiles": "Cc1cc(-c2noc(C(F)(F)F)n2)ccc1N1CCN(c2cc(C(=O)N(C)C)no2)CC1", "growth": "84.8%"}
{"smiles": "CCN(CC)CCCC(C)NCc1ccccc1", "note": "(stereo not given)", "growth": "102%"}
